Measured values from PubChem BioAssay AID2094 (Broad Institute, 2009).
In all, about 300,000 compounds went through this assay and about 1,200 (0.4%) were called active. Cut-off read from the data, not from the text of the source: active = activity change below about -75% (passing the limit was not always enough); inconclusive = no clear call, values can overlap the other calls. Many of the other results were omitted from the sample, so actives are more common in it than they were.

Test: modulation of AI-2 quorum-sensing luminescence – JMH597 strain, luminescence/OD600 ratio, primary screen (AID 2094);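 note: luminescence divided by OD600 gain over 9 h not by final OD600 alone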
Conditions: Vibrio harveyi JMH597 AI-2 luminescence/OD600 ratio, 9 h; at 7.5 µM; active compounds read low; 0 = neutral-control median; strain lacks LuxN and CqsS sensors

Activity change, active:
CC(C)(C)c1ccc(OC2=CS(=O)(=O)c3ccccc32)cc1 -84.2%
O=C(Nc1ccc(F)c(Cl)c1)C1CCN(S(=O)(=O)c2cccnc2)CC1 -93.8%
COc1cc(C(=S)NCc2ccccc2)cc(Br)c1O -79.9%
O=C(/C=C/c1ccc(F)cc1)NC(=S)NNC(=O)c1cccnc1 -112%
O=C(/C=C/c1ccco1)Nc1ccc(Oc2ccccc2)cc1 -83.2%
CC(=O)c1cccc(OCc2cc(C(=O)NC(C)Cc3cccnc3)no2)c1 (centres undefined) -85.8%
Cc1cc(C(=O)N/N=C/c2cc([N+](=O)[O-])cc(C)c2O)n[nH]1 -86.5%
COC(=O)c1ccc(SCc2ccccc2)nc1 -80.3%
Cc1ccsc1C(=O)OCC(=O)c1cc2ccccc2o1 -88.1%
Cc1ccccc1C(=O)Nc1ccc(N2CCCCCC2)cc1 -80.7%
Cc1ccc(NC(=O)C2CC2c2ccccc2)cc1 (centres undefined) -86.2%
CCOC(=O)c1nn(-c2cccc(C)c2)cc1C(=O)c1ccccc1 -88.4%
S=C(NCc1ccc(Cl)cc1)NC1CCCCC1 -86.1%
COc1ccc(C(=O)NNC(=S)NC(=O)c2ccccc2)cc1 -106%
O=C(O)c1ccc(N/N=C/c2cn(-c3ccccc3)nc2-c2cccs2)cc1 -83.5%
Cc1cc(CN(C)C(=O)c2cc(COc3ccc(C)c(C)c3)on2)n[nH]1 -90.7%
O=C(CCC(=O)c1cccs1)Nc1nc2ccccc2s1 -87.3%
O=C(COc1ncnc2ccccc12)NC(=O)NCc1ccccc1 -86.9%

Activity change, inactive:
O=C(CCNS(=O)(=O)c1ccc(Br)s1)NCc1ccccc1Cl 32.2%
O=C(O)/C=C/c1ccc2c(c1)OCCO2 6.59%
O=C(O)CCc1cccnc1 7.07%
O=C(NC(=S)Nc1ccccc1C(=O)O)c1ccc(-c2ccc(Br)cc2)o1 9.83%
COc1ccc(C2N=C(N)N=C(N)N2c2ccccc2)cc1OC (centres undefined) 19.2%
Cc1cc(-c2ccccc2)nc(N2CCC(C(=O)NC34CC5CC(CC(C5)C3)C4)CC2)n1 31.5%
COc1cc(NC(=O)c2ccccc2NS(=O)(=O)c2ccc(Cl)s2)cc(OC)c1 26.9%
CCOc1ccc(/C=N/OCC(=O)NCc2cccs2)cc1 5.49%
COc1ccc2ccccc2c1/C=N/NC(=O)c1cc(C)[nH]n1 11.2%
CCNC(=O)N1CCCC(C(=O)c2ccc(-c3ccccc3)cc2)C1 (centres undefined) -9.07%
C=CCO/N=C/C1=C(O)C(C(=O)OC)C(C)(C)CC1=O (centres undefined) 9.19%
O=C(NCc1cccc(CNC(=O)Nc2cccc(O)c2)c1)Nc1cccc(O)c1 3.61%
Cc1ccc(-c2noc(CN3CCN(Cc4ccccc4)CC3)n2)cc1 -10.7%
Cc1ccc(C2CC2C(=O)NN)cc1 (centres undefined) 19.8%
COc1cccc(NC(=O)COc2cc(C)cc3oc(=O)cc(C)c23)c1 15.1%
CCOc1ccc(-n2c(SCC(=O)Nc3ccc(OC)cc3)nc3sc4c(c3c2=O)CCN(C)C4)cc1 20.9%
Cn1ccc(=NC=C(C#N)C#N)c2ccccc21 22.8%
CCOC(=O)N1CCN(S(=O)(=O)c2ccc(Br)cc2)CC1 14.3%
CCc1ccccc1NC(=O)CCOc1ccccc1 24.5%
CC1COc2ccccc2N1C(=O)c1ccc(F)cc1 (centres undefined) 25.4%
O=C(NCc1cccs1)C1CCN(S(=O)(=O)c2ccc(Cl)cc2)CC1 14.4%
CCN(C(=O)COc1cccnc1[N+](=O)[O-])C1CCS(=O)(=O)C1 (centres undefined) 32.7%
CC(=O)Nc1ccc(NC(=O)COc2ncnc3ccccc23)cc1 -8.91%
O=c1[nH]c(NCCO)nnc1Cc1ccc(Cl)cc1 -1.67%
Cc1ccc(NC(=O)C2CCN(S(=O)(=O)c3ccc4c(c3)NC(=O)CO4)CC2)cc1C -2.55%
Cc1ccccc1OCC(=O)Nc1ccc2c(c1)ncn2C 27.2%
CCOC(=O)c1sc(NC(=O)c2sc(C)nc2C)nc1C 1.24%
Nc1c(C(=O)Nc2ccc3c(c2)OCCO3)nnn1Cc1ccccc1 9.93%
COc1ccc(/C=C(\C#N)C(=O)OCC(=O)N(C)C2CCS(=O)(=O)C2)cc1 (centres undefined) 22.6%
COc1cc(C=O)c(Br)cc1OCC(=O)NCc1ccccc1 15.5%
CCN(CC)C(=O)CN(c1cccc(OC)c1)S(=O)(=O)c1ccc(C)cc1 9.13%
CCC(C)N(C(=O)COC(=O)C1C(C(=O)OC)=C(C)NC(C)=C1C(=O)OC)C1CCS(=O)(=O)C1 (centres undefined) 18.1%
Cc1cc(C)nc(N/N=C/c2ccncc2)n1 10.7%
O=C(O)c1c(NC(=O)N2CCCC2)sc2c1CCCC2 6.56%
CN(C)S(=O)(=O)c1ccc(N/C=C(\[N+](=O)[O-])S(=O)(=O)c2ccccc2)cc1 28.7%
O=C(CSc1ncn[nH]1)N/N=C/c1ccc(F)cc1 -5.64%
CC1=CC=CC2=N/C(=N\S(=O)(=O)c3ccc(F)cc3F)c3ccccc3CN12 21.6%
N/C(=N\OC(=O)Cc1ccccc1[N+](=O)[O-])c1ccc(Br)cc1 -5%
O=C(Cc1cccs1)Nc1ccc([N+](=O)[O-])cc1 10.5%
COc1ccc(CN2CCn3ncc(C(=O)Nc4ccc(Cl)cc4Cl)c3C2=O)cc1 23.8%
CCCCCc1ccc(-c2cn(Cc3ccc4ccccc4c3)nn2)cc1 6.86%
CCCc1ccc(OCC(=O)NNC(=S)NC(=O)c2ccco2)cc1 -5.63%
Oc1ccc(-c2cccc(-c3ccc(O)cc3)c2)cc1 -10.9%
C=C(C)c1cccc(C(C)(C)NC(=O)NC2CCCC2)c1 1.39%
CCCCCCC(O)(CCN1CCCCC1)c1ccccc1 (centres undefined) 20%
CCN1C(=NCCc2cccnc2)N[C@@H](c2ccccc2)C(C(=O)OC)=C1C 8.09%
CCN(CC(=O)Nc1cccc(S(=O)(=O)N2CCCCC2)c1)Cc1ccccc1 24.8%
COc1ccc(N2CCN(S(=O)(=O)c3cc(Br)cnc3N)CC2)cc1 15.8%
CCSc1nsc(NC(=O)Nc2ccccc2OC)n1 11.5%
O=C(Nc1ccccc1Cl)Nc1cccc2cccnc12 24.3%
O=C(NC(=S)NC1CCCCC1)c1ccc(Cl)cc1 6.82%
NC(=O)c1ccc(-c2csnn2)cc1 -13%
Cc1ccc(N2CCN(S(=O)(=O)N(C)C)CC2)cc1Cl 10.7%
CCOC(=O)c1cn(Cc2cccc(C)c2)nn1 13.8%
COc1ccc(CN(C)C(=O)c2cc(-c3ccc(C)cc3C)nc3ccccc23)c(OC)c1OC 10.3%
Cc1cccc(C(=O)OCC(=O)Nc2ccc(F)cc2)c1 -25.5%
NC(=O)c1ccc(NC(=O)COC(=O)c2ccc([N+](=O)[O-])cc2)cc1 17.8%
CC1(C)C/C(=N/Nc2ccc([N+](=O)[O-])cc2[N+](=O)[O-])C(C)(C)O1 18.5%
O=C(Nc1ccccc1F)c1ccc2c(c1)OCO2 -3.7%
COCC(=O)N1CCCC(C(=O)c2ccc(C(F)(F)F)cc2)C1 (centres undefined) 13.4%
C/C=C/C(=O)OCc1csc(CC(=O)Nc2ccccc2C)n1 48.5%
CC(=O)N(CC(O)CO)c1c(I)c(C(=O)NCC(O)CO)c(I)c(C(=O)NCC(O)CO)c1I (centres undefined) 14.8%
O=S(=O)(Nc1ccccn1)c1ccc(Oc2ccccc2)cc1 21.1%
CSc1nsc(NC(=O)Nc2ccccc2)n1 37.1%
O=C(NC1CCCCC1)c1ccc(-c2ccc(Cl)cc2)o1 2.19%
CCc1cccc(NC(=O)CCCN2C(=O)C(c3ccccc3)Oc3cccnc32)c1 (centres undefined) 34.6%
O=S1(=O)N=C(N(CCO)/N=C/c2ccccc2F)c2ccccc21 15.9%
O=C(N/N=C/c1ccc([N+](=O)[O-])o1)c1cn(-c2ccccc2)nc1-c1ccc(F)cc1 7.69%
O=C(/C=C\c1cn(-c2ccccc2)nc1-c1cccs1)N1CCOCC1 28.5%
COc1ccc(/C(N)=N/OC(=O)CCCc2ccccc2)cc1 749%
NC(=O)CN1CCCC1c1ccc2c(c1)OCCO2 (centres undefined) 22.1%
